Bioassay records (PubChem BioAssay)
A selection: hits, their analogues and other compounds. The true share with any hit is near 27%.
CYP2C19 inhib: inhibitors of human CYP2C19 | P33261 | CYP2C19 Supersomes, luciferin-H EGE luminescence, 30 min | inhibition, % at 5 µM | 96,000 compounds, 21% hits;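 active = CYP2C19 inhibition above a set limit at 5 µM in the primary screen, cut at about 50% in these data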;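 also: plate controls were negative control wells for no effect and 2.5 mM tranylcypromine positive control for full effect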
CYP2C19 activ: cytochrome P450 2C19 (human) activation; recombinant CYP2C19, luciferin-H EGE luminescence; active compounds read high; 0 = fully inhibited enzyme, 1 = untreated enzyme; activation factor at 5 µM; 96,000 tested, under 10 active; P33261;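 active = activation factor of at least 2 at 5 µM in the primary screen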;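 also: 0 = wells with 2.5 mM tranylcypromine and 1 = vehicle-only wells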
CYP2C9 inh: blocks human cytochrome P450 2C9 | P11712 | CYP2C9 Supersomes, luciferin-H conversion, luminescence | inhibition, % at 5 µM | 96,000 compounds, 20% hits;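 active = blocking of liver enzyme CYP2C9 beyond about 50% at 5 µM, limit read from the data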
Cav32 inh: human Cav3.2 channel inhibition, primary screen. Cav3.2-expressing cells, Fluo-4 calcium fluorescence FDSS; active compounds read low. 100,000 compounds, 4% hits. AID 449739. B-score at 10 µM. O95180;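 active = single-dose well whose peak fluorescence ratio is a statistical outlier from its plate by either plate-standardised score or position-corrected B-score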
CYP2C9 activ: CYP2C9 (human) activation; recombinant CYP2C9, luciferin-H conversion, luminescence; active compounds read high; factor 1 = untreated enzyme, 0 = blocked; activation factor at 5 µM; 96,000 compounds, 1.4% hits; AID 1024;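 active = activation factor of 2 or more for CYP2C9 at a 5 µM dose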;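 also: 0 = sulfaphenazole-blocked wells and 1 = vehicle-only wells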
Starred values were filed as active, the others as inactive; / = no result given.

SMILES	CYP2C19 inhib	CYP2C19 activ	CYP2C9 inh	Cav32 inh	CYP2C9 activ
O=C(CN1CCN(c2ncccn2)CC1)NCCC1=CCCCC1	54*	0.5	94*	0.28	0.1
COc1ccc(S(=O)(=O)n2nc(-c3cc(OC)c(OC)c(OC)c3)cc2N)cc1OC	/	/	/	0.65	/
CCOC(=O)C1CCN(Cc2nc3ccccc3c(=O)n2-c2ccc(F)cc2)CC1	13	0.9	68*	/	0.3
CC1(C)NC(=O)N(CCCCOc2ccc3c(c2)CCC3)C1=O	78*	0.2	33	-3.1	0.7
CCOC(=O)N1CCN(C2OC(=O)c3ccccc32)CC1 (centres undefined)	-2	1	0	0.0066	1
COc1ccc(C(c2nnnn2Cc2ccccc2)N2CCN(c3nc4ccccc4s3)CC2)cc1 (centres undefined)	54*	0.5	63*	-4.8*	0.4
COC(=O)CN(c1ccc(OC)cc1)S(=O)(=O)c1ccc(OC)c(OC)c1	94*	0.1	16	-0.092	0.8
O=C(c1ccco1)N(Cc1cccs1)C1CCS(=O)(=O)C1 (centres undefined)	6	0.9	3	0.2	1
COc1cc(-c2c(C#N)c(N)nc3c2c(C)nn3-c2ccc(C)c(C)c2)cc(OC)c1OC	6	0.9	26	-4.8*	0.7
O=C(c1cc2c(s1)-c1ccccc1OC2)N1CCN(c2ccccc2)CC1	72*	0.3	71*	0.2	0.3
Cc1ccc(NC(=O)/C(=C\c2cccc(Br)c2)NC(=O)c2ccco2)cc1	-4	1	30	0.18	0.7
O=Nc1c(O)n(Cc2cccc(Cl)c2)c2ccccc12	56*	0.4	74*	-4.4*	0.3
CC(=O)c1cc(C#N)c(SCc2ccc(F)cc2)nc1C	9	0.9	30	-0.3	0.7
CC(C)(C)n1nnnc1C(c1ccccc1F)N(Cc1ccco1)CC1CCCO1 (centres undefined)	30	0.7	71*	-3.2	0.3
c1ccc2c(c1)oc1c(NCCCN3CCOCC3)ncnc12	23	0.8	30	0.012	0.7
COc1cc(NC(=O)C2CCCC2)c(OC)cc1Cl	65*	0.4	9	-0.51	0.9
Cc1cc(NC(=O)c2cc(S(=O)(=O)N3CCCCC3)ccc2C)n(-c2ccccn2)n1	32	0.7	64*	-0.095	0.4
Cc1nn(C)c(C)c1S(=O)(=O)N(CC(=O)Nc1nccs1)c1ccc(C(C)C)cc1	/	/	/	-0.52	/
CC(C)n1cc(/C=C(\C#N)S(=O)(=O)c2ccccc2)c2ccccc21	37	0.6	70*	-2.6	0.3
Cc1cccc(-c2nsc(SCC(=O)Nc3cc(C)on3)n2)c1	8	0.9	28	-1.4	0.7
O=C1c2ccccc2S(=O)(=O)c2cc(N3CCN(c4ccccc4)CC3)ccc21	/	/	/	-0.053	/
COC(=O)c1ccc(Cl)c(NC(=O)c2ccc(-c3ccccc3)cc2)c1	-2	1	-82	0.89	1.8
COC(=O)C1=C(C)Nc2ncnn2C1c1ccc(OCc2ccccc2)cc1 (centres undefined)	-11	1.1	-1	-0.34	1
CC(C)CCNC(=O)Cn1c2c(c(-c3ccccc3Cl)cc1=O)CCC2	13	0.9	62*	-1.6	0.4
Cc1cccc(S(=O)(=O)c2c(N)n(/N=C/c3ccccc3)c3nc4ccccc4nc23)c1	2	1	55*	0.0099	0.5
SMILES	CYP2C19 inhib	CYP2C19 activ	CYP2C9 inh	Cav32 inh	CYP2C9 activ
COc1cccc(NS(=O)(=O)c2ccc3[nH]cc(C(=O)N(C)Cc4ccco4)c(=O)c3c2)c1	48	0.5	71*	-1.2	0.3
COc1ccc(NC(=O)CCn2cccc2)cc1	51*	0.5	3	0.26	1
CCCS(=O)(=O)N1CCC(C(=O)NCCN(C)Cc2ccccc2)CC1	-2	1	-2	0.71	1
COc1ccc(C(C(=O)NCc2ccccc2)N(Cc2ccc3c(c2)OCO3)C(=O)c2cnccn2)cc1 (centres undefined)	94*	0.1	94*	-0.19	0.1
CCOC(=O)C1=C(C)NC(SCC(=O)O)=C(C#N)C1c1ccco1 (centres undefined)	-2	1	41	0.68	0.6
Cn1c(=O)c2c(nc(CN3CCN(C(=O)c4ccco4)CC3)n2CCCc2ccccc2)n(C)c1=O	50	0.5	85*	/	0.1
Fc1ccccc1CSc1nc2ccccc2[nH]1	100*	0	85*	/	0.2
Cc1cccc(C)c1NC(=O)C1(N(Cc2ccco2)C(=O)CC2NC(=O)NC2=O)CCCC1 (centres undefined)	-1	1	5	-0.64	0.9
COc1ccc(OC)c(NC(=O)C2CCCC2)c1	29	0.7	-7	0.37	1.1
COc1cccc(-c2cc(C(=O)N3C(C)CCCC3C)no2)c1 (centres undefined)	44	0.6	-55	-3.7	1.6
Cc1cccc(NC(=O)CSc2nnc(CSc3nc(C)cc(C)n3)o2)c1	89*	0.1	44	0.6	0.6
CCC(=O)N1CCc2cc(Br)cc(S(=O)(=O)NCC3CCCN3CC)c21 (centres undefined)	-4	1	-5	0.23	1
CN1C(=O)NC(NC(=O)c2ccco2)(C(F)(F)F)C1=O (centres undefined)	-2	1	0	-0.23	1
CCn1c(Cc2ccccc2)nnc1SCC(=O)Nc1ccc2c(c1)OCO2	62*	0.4	50	-0.18	0.5
O=C(CCCCCC(=O)N(CCO)CCO)N(CCO)CCO	-1	1	6	0.45	0.9
COC(=O)C1C(C(C)C)N(c2ccccc2)OC1(C)O (centres undefined)	56*	0.4	-2	-0.54	1
Cc1ccc(C(CC(=O)O)C2CCOC(C)(C)C2)cc1 (centres undefined)	-3	1	-15	0.58	1.1
CCS(=O)(=O)NCC(c1cccnc1)N1CCN(c2ccccc2OC)CC1 (centres undefined)	7	0.9	-17	0.3	1.2
Cc1ccc(C)c(C2=CSC3=NCCN23)c1	52*	0.5	30	0.84	0.7
CC(C)c1ccc(NC(=O)c2ccc(Br)o2)cc1	/	/	/	-0.57	/
CC1=C(C(=O)OCC2CCCO2)C(c2ccncc2)C2=C(CCCC2=O)N1 (centres undefined)	75*	0.2	48	/	0.5
Cc1nc2ccccc2c(=O)n1/N=C/c1ccncc1	76*	0.2	27	0.5	0.7
C=CCNc1nnc(-c2ccncc2)s1	77*	0.2	7	0.053	0.9
O=C(Oc1ccccc1OC(=O)N1CCOCC1)N1CCOCC1	8	0.9	-4	0.15	1
CN(CC(=O)NC1CCCCCC1)S(=O)(=O)c1ccc2c(c1)n(C)c(=O)c(=O)n2C	-8	1.1	-4	1.3	1
O=C(NCCCn1ccnc1)C(=O)NCc1ccccc1	/	/	/	1.3	/
O=C(COc1ccccc1)c1cn(CC(=O)N2CCOCC2)c2ccccc12	34	0.7	71*	0.65	0.3
CC(C)COP(=O)(c1ccc(N(C)C)cc1)C(O)c1ccccc1F (centres undefined)	50	0.5	10	-0.96	0.9
COC(=O)Cc1cc(=O)n2[nH]c(C(F)(F)F)nc2n1	33	0.7	15	0.41	0.9
COc1ccc(NC(=O)c2ccccc2NC(=O)COc2ccccc2)cc1	-18	1.2	52*	-0.65	0.5
